# Tested on: NEK9
# Conditions: concentration: 1 μM, replicates: in singlicate; n = 1
# 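Note: KINOMEscan kinase panel screen.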
row,Compound,%Inh [%]
1,COc1cc2ncn(-c3cc(OCC4CCCO4)c(C(N)=O)s3)c2cc1OC (centres unmarked) [GSK204607],0
2,COc1ccccc1-c1ccc2c(NC(=O)C3CC3)n[nH]c2n1 [SB-711239],5
3,Cc1cccc(-c2cc(Nc3ccncc3)c3ccccc3n2)n1 [GSK223675],8
4,COc1ccc(Nc2nccc(-c3cccc(NC(=O)c4cc5cc(F)ccc5[nH]4)c3)n2)cc1 [GSK1229782],21
5,COc1ccc(Nc2nccc(NCCNC(=O)Nc3ccccc3F)n2)cc1 [GSK1379901],0
6,NC(=O)c1nnc2ccccc2c1N,0
7,CC(C)(C)c1ccc(C(=O)Nc2cn3cc(Cl)ccc3n2)cc1,0
8,COc1cccc(NC(=O)NC2CCN(c3ccnc(Nc4ccc(F)cc4)n3)C2)c1 (centres unmarked) [GSK1379721],35
9,Cc1ccc(-c2cc(-c3c[nH]nc3-c3ccccn3)ccn2)cc1 [GW684088],0
10,Cc1cc(N2Cc3ccccc3C2)nc(Nc2ccc(S(=O)(=O)N3CCOCC3)cc2)n1.Cl [GSK1669917],0
11,CC(C)(C)c1ccc(C(=O)Nc2cn3cc(-c4cccnc4)ccc3n2)cc1,0
12,Cc1ccccc1-n1cnc2c(N)ncnc21 [SKF-97510],0
13,Fc1cccc(COc2nnc(-c3ccc4c(c3)CCO4)o2)c1,3
14,Cc1ccc(C(=O)Nc2ccc(Nc3ccnc4cc(-c5ccccn5)ccc34)cc2O)cc1.Cl [GW440146],52
15,CS(=O)(=O)c1ccc(-c2c(-c3ncn[nH]3)sc(N3CCOCC3)c2C#N)cc1,0
16,COc1cc2nccc(Nc3ccc(NC(=O)c4ccc(C)cc4)c(O)c3)c2cc1OC.Cl [GW440132],14
17,COC(=O)c1c(-c2ccccc2)c2cc(OC)ccc2c(=O)n1Cc1ccccc1,7

row,Compound,%Inh [%]
1,O=C(O)COc1ncnc2cc(-c3ccc4[nH]ncc4c3)sc12,0
2,COc1ccc(C2=C(Nc3cccc(C(=O)O)c3)C(=O)NC2=O)cc1 [SB-390765],2
3,CCn1c(-c2ccccn2)nc2cnccc21 [SB-736398],0
4,Cn1ccc2ncnc(Oc3ccc(Nc4nc5ccccc5[nH]4)cc3)c21,0
5,O=C(Nc1n[nH]c2cc(-c3cccc(F)c3F)ccc12)C1CC1 [SB-733894],0
6,Clc1cc(Cl)cc(Nc2ccnc(Nc3cc(Cl)cc(Cl)c3)n2)c1 [GSK175726],7
7,Cc1cccc(-c2nc(Nc3ccncc3)c3ccccc3n2)n1 [GW855857],0
8,CCCc1ccc(S(=O)(=O)NC2CCN(c3ccnc(Nc4ccc(F)cc4)n3)C2)cc1 (centres unmarked) [GSK1379715],0
9,COc1ccc(CNC(=O)NC2CCN(c3ccnc(Nc4cc(OC)c(OC)c(OC)c4)n3)C2)cc1 (centres unmarked) [GSK1379748],15
10,Cc1c(O)cccc1Nc1ccnc2ccc(C(F)(F)F)cc12.Cl [GW466413],0
11,Cc1c(Cn2ccn3c(=O)cc(N4CCOCC4)nc23)cccc1C(F)(F)F [GSK2289044],20
12,COC(=O)c1c(-c2ccccc2)c2cc(C(=O)O)ccc2c(=O)n1Cc1ccccc1,0
13,Cl.c1ccc(-c2n[nH]cc2-c2ccnc(-c3ccc(CN4CCOCC4)cc3)c2)nc1 [GW776245],0
14,Cc1cc(NCC(c2ccccc2)c2ccccc2)nc(NCc2ccc(C(F)(F)F)cc2)n1 [GW497681],0
15,COc1cccc(-c2cc(-c3c[nH]nc3-c3ccccn3)ccn2)c1 [GW680338],1
16,O=C(Nc1ccccc1)Nc1cccc(Oc2ccc3nccn3n2)c1,36
17,Nc1ncnc2[nH]c(-c3ccccc3)nc12 [AH5015],1

# Tested on: T1, NIK
# T1 construct: gene MAP3K14
# Conditions: concentration: 1 μM, replicates: in singlicate; n = 1
row,Compound,%Inh [%]
1,COc1cc2ncn(-c3cc(OCC4CCCO4)c(C(N)=O)s3)c2cc1OC (centres unmarked) [GSK204607],19
2,COc1ccccc1-c1ccc2c(NC(=O)C3CC3)n[nH]c2n1 [SB-711239],0
3,Cc1cccc(-c2cc(Nc3ccncc3)c3ccccc3n2)n1 [GSK223675],14
4,COc1ccc(Nc2nccc(-c3cccc(NC(=O)c4cc5cc(F)ccc5[nH]4)c3)n2)cc1 [GSK1229782],50
5,COc1ccc(Nc2nccc(NCCNC(=O)Nc3ccccc3F)n2)cc1 [GSK1379901],9
6,NC(=O)c1nnc2ccccc2c1N,69
7,CC(C)(C)c1ccc(C(=O)Nc2cn3cc(Cl)ccc3n2)cc1,0
8,COc1cccc(NC(=O)NC2CCN(c3ccnc(Nc4ccc(F)cc4)n3)C2)c1 (centres unmarked) [GSK1379721],2
9,Cc1ccc(-c2cc(-c3c[nH]nc3-c3ccccn3)ccn2)cc1 [GW684088],47
10,Cc1cc(N2Cc3ccccc3C2)nc(Nc2ccc(S(=O)(=O)N3CCOCC3)cc2)n1.Cl [GSK1669917],0
11,CC(C)(C)c1ccc(C(=O)Nc2cn3cc(-c4cccnc4)ccc3n2)cc1,20
12,Cc1ccccc1-n1cnc2c(N)ncnc21 [SKF-97510],0
13,Fc1cccc(COc2nnc(-c3ccc4c(c3)CCO4)o2)c1,0
14,Cc1ccc(C(=O)Nc2ccc(Nc3ccnc4cc(-c5ccccn5)ccc34)cc2O)cc1.Cl [GW440146],11
15,CS(=O)(=O)c1ccc(-c2c(-c3ncn[nH]3)sc(N3CCOCC3)c2C#N)cc1,0
16,COc1cc2nccc(Nc3ccc(NC(=O)c4ccc(C)cc4)c(O)c3)c2cc1OC.Cl [GW440132],15
17,COC(=O)c1c(-c2ccccc2)c2cc(OC)ccc2c(=O)n1Cc1ccccc1,0

row,Compound,%Inh [%]
1,O=C(O)COc1ncnc2cc(-c3ccc4[nH]ncc4c3)sc12,0
2,COc1ccc(C2=C(Nc3cccc(C(=O)O)c3)C(=O)NC2=O)cc1 [SB-390765],10
3,CCn1c(-c2ccccn2)nc2cnccc21 [SB-736398],24
4,Cn1ccc2ncnc(Oc3ccc(Nc4nc5ccccc5[nH]4)cc3)c21,0
5,O=C(Nc1n[nH]c2cc(-c3cccc(F)c3F)ccc12)C1CC1 [SB-733894],0
6,Clc1cc(Cl)cc(Nc2ccnc(Nc3cc(Cl)cc(Cl)c3)n2)c1 [GSK175726],0
7,Cc1cccc(-c2nc(Nc3ccncc3)c3ccccc3n2)n1 [GW855857],0
8,CCCc1ccc(S(=O)(=O)NC2CCN(c3ccnc(Nc4ccc(F)cc4)n3)C2)cc1 (centres unmarked) [GSK1379715],23
9,COc1ccc(CNC(=O)NC2CCN(c3ccnc(Nc4cc(OC)c(OC)c(OC)c4)n3)C2)cc1 (centres unmarked) [GSK1379748],25
10,Cc1c(O)cccc1Nc1ccnc2ccc(C(F)(F)F)cc12.Cl [GW466413],22
11,Cc1c(Cn2ccn3c(=O)cc(N4CCOCC4)nc23)cccc1C(F)(F)F [GSK2289044],0
12,COC(=O)c1c(-c2ccccc2)c2cc(C(=O)O)ccc2c(=O)n1Cc1ccccc1,0
13,Cl.c1ccc(-c2n[nH]cc2-c2ccnc(-c3ccc(CN4CCOCC4)cc3)c2)nc1 [GW776245],0
14,Cc1cc(NCC(c2ccccc2)c2ccccc2)nc(NCc2ccc(C(F)(F)F)cc2)n1 [GW497681],7
15,COc1cccc(-c2cc(-c3c[nH]nc3-c3ccccn3)ccn2)c1 [GW680338],19
16,O=C(Nc1ccccc1)Nc1cccc(Oc2ccc3nccn3n2)c1,7
17,Nc1ncnc2[nH]c(-c3ccccc3)nc12 [AH5015],50
